Screens from PubChem.
A selection: hits, their analogues and other compounds. The true share with any hit is near 2.2%.
PHOSPHO1 block = PubChem AID 1565. Phosphoethanolamine/phosphocholine phosphatase (Homo sapiens), Q8TCT1. recombinant PHOSPHO1, absorbance phosphatase assay. inhibition, % at 13.3 µM. 1.1% of 290,000 active; in the data active = inhibition above about 60%
HDAC3 inhib = HDAC3 deacetylase inhibitors, primary screen, biochemical, fluorescence, cell-free homogeneous. inhibition, % at 8.3 µM. 0.15% of 320,000 active. Histone deacetylase 3 (Homo sapiens), O15379. recombinant HDAC3, fluorogenic peptide/trypsin coupled. AID 2718, 2010; in the data active = inhibition above about 26%, passing the limit was not always enough
pCIP destab = p/CIP-EGFP fusion destabilizers, primary screen, fluorescence, F442A cells. AID 1984, 2009. decrease of EGFP signal, % at 10 µM. 16 h. 0.01% of 290,000 active. Q05BA5;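 active = EGFP signal decrease of at least 30% at 10 µM or well 3 SD below plate mean, unless failing retest; inactive = the rest, including hits failing retest or dose response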
Target sequence (Q05BA5 1-1403): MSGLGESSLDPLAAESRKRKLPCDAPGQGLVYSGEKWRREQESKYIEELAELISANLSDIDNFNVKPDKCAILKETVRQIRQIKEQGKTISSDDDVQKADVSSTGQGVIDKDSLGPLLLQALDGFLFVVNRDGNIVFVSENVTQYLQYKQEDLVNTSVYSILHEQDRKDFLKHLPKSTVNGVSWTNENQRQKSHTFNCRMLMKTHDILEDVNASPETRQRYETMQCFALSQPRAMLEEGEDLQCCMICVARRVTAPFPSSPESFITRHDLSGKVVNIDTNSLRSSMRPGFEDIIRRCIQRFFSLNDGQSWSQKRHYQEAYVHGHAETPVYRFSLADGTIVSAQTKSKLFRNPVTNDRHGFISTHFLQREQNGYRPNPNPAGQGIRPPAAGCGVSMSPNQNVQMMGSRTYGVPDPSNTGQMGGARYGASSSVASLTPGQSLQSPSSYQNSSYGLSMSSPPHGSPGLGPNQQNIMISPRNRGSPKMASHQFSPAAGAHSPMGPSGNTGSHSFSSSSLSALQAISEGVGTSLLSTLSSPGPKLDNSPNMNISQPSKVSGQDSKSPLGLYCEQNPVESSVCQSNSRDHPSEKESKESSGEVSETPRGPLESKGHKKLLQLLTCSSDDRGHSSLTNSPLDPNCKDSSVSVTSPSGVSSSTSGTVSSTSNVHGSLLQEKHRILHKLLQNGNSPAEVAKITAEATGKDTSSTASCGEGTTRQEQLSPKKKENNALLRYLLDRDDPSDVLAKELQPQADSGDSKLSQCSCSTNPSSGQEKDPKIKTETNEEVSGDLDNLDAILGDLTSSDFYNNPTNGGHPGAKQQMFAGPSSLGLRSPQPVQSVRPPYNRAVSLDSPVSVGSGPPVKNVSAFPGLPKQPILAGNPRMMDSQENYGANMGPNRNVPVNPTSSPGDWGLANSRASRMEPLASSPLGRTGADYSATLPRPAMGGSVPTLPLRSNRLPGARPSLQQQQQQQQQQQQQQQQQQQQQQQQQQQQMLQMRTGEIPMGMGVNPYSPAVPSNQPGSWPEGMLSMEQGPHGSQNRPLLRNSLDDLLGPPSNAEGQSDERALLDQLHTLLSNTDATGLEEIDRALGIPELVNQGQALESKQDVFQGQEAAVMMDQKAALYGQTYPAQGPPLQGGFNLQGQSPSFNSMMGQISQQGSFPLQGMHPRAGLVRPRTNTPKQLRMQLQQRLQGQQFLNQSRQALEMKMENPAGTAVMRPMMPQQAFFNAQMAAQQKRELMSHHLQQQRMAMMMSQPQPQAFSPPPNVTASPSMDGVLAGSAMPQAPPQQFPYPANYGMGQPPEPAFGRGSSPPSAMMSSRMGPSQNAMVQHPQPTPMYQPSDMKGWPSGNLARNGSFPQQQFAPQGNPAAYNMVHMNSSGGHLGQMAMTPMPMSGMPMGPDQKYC
Mot1-301 SUMO = yeast Mot1-301 growth rescue at high temperature, primary screen, SUMOylation pathway inhibitor project, S. cerevisiae, ATP luminescence, 38.5C; S. cerevisiae Mot1-301 growth rescue; percent above DMSO median, 100 means doubled; growth rescue, % at 18.8 µM; 1% of 320,000 active; AID 2716, 2010;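 active = every valid replicate shows activation above 250% relative to neutral control wells; inactive = the rest, any valid replicate at or below 250%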;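 note: OY570 slx delta 5 strain wells were the positive control but not used for scaling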
PvdQ acylase = P. aeruginosa PvdQ acylase inhibitors, primary screen, biochemical, fluorescence, plate reader and imaging, single point | purified PvdQ acylase | inhibition, % at 10 µM | 0.063% of 340,000 active; in the data active = inhibition above about 30%, passing the limit was not always enough;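 note: 0% = vehicle neutral wells and 100% = reference inhibitor wells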
JMJD2C inh = inhibitors of GASC-1 histone demethylase, primary screen, biochemical, fluorescence, DELFIA europium; GST-JMJD2C(1-420) H3K9me3 demethylation; Lysine-specific demethylase 4C (Homo sapiens), Q9H3R0; 0.069% of 330,000 active; inhibition, % at 2.35 µM;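 active = more than half of a compound's replicate wells show inhibition beyond 50%, single wells judged on their own value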;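 note: signal counts dimethyl H3K9 product captured on neutravidin plate; 0% = median of DMSO wells and 100% = 0.3 times that DMSO median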
Mot1 SUMO dose = growth restoration of Mot1-301 yeast on galactose, dose response, SUMO pathway inhibitor project, whole organism, S. cerevisiae, ATP luminescence, cherry-picked samples | growth activity, percent, % at 42 µM | S. cerevisiae Mot1-301 galactose growth, 24 h; -100 = growth of slx-deleted rescue strain | shares compounds with Mot1-301 SUMO | 2,300 tested, under 10 active | AID 493004, 2010;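 active = Signal drops as the depositor expects, and the fitted half-maximal dose is no more than ten times the top valid tested dose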;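 note: more negative values mean stronger growth rescue toward the control strain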
* hit, by the source's call; / = no result given; + = active, no number; ! = a repeat was not active.

SMILES | PHOSPHO1 block | HDAC3 inhib | pCIP destab | Mot1-301 SUMO | PvdQ acylase | JMJD2C inh | Mot1 SUMO dose
CN1CCN(C(=O)CCN2C(=O)/C(=C/c3ccccc3Cl)SC2=S)CC1 | 45 | 0 | 1 | 378* | -3 | -11 | -1
CCOC(=O)C1CCCN(CC(O)COCc2ccccc2OC)C1 (stereo not drawn) | 19 | -2 | 2 | 17 | -5 | 19 | /
C[C@]12CC[C@H]3C(=CCc4cc(O)ccc43)[C@@H]1CCC2=O | 6 | -6 | 3 | 538*! | -7 | -5 | 0
COc1ccccc1N1CCN(C(=O)c2sc3ncnc(N4CCN(c5ccccn5)CC4)c3c2C)CC1 | 14 | -5 | 3 | 442* | -1 | -52 | 0
O=C(CSc1cccc[n+]1[O-])N1CCc2ccccc21 | 33 | / | 3 | 898* | -7 | 7 | -1
CC1=CC(C)(C)N2C(=O)C3(NCCc4c3[nH]c3ccccc43)c3cc(C)cc1c32 (stereo not drawn) | 25 | 0 | -8 | 506* | -17 | -4 | 0
Cn1c(CNc2ccc(F)cc2)nc2ccccc21 | 24 | -1 | 0 | -8 | 12 | 4 | /
Cc1ccc(C)c(-n2nnnc2SCC(=O)Nc2c(C)n(C)n(-c3ccccc3)c2=O)c1 | -6 | 3 | -19 | 377* | 18 | 3 | 0
CCN(CC(=O)Nc1c(F)cccc1F)C(=O)c1ccc(=O)n(Cc2ccccc2)n1 | 43 | -5 | 10 | 44 | -11 | 1 | /
Cc1nn(CC(=O)OCC(=O)c2ccc(OC(F)F)cc2)c(C)c1[N+](=O)[O-] | / | 3 | / | -10 | -6 | -6 | /
O=C1CN(C(=O)c2c(F)cccc2F)C(c2ccc(F)cc2)c2cc(F)ccc2N1 (stereo not drawn) | 33 | 3 | 0 | 677* | -15 | -6 | -1
CC(C)CC1CC(C)(c2csc(NNC(=O)c3ccccc3)n2)OC1=O (stereo not drawn) | -7 | 0 | -4 | 12 | -13 | 20 | /
COc1ccc(Cl)cc1Nc1nc(NCCO)nc(N2CCCC2)n1 | 0 | 0 | -20 | -5 | -7 | -7 | /
CCn1c(SCC(=O)Nc2ccc(NC(=O)c3ccco3)cc2)nnc1-c1cccs1 | / | -9 | / | + | -10 | 8 | 0
CCCCCCCCS(=O)c1sc2nc3c(cc2c1N)CCCC3 (stereo not drawn) | / | -2 | / | 2 | 4 | -7 | /
CCOc1ccc(N/C(=C(/C(Cl)=C(Cl)Cl)[N+](=O)[O-])n2cncn2)cc1 | 20 | 2 | -7 | 1 | / | -7 | /
Cc1[nH]nc2c1C(c1cccs1)C1=C(CC(C)(C)CC1=O)N2 (stereo not drawn) | 21 | -1 | -12 | 662* | -9 | 0 | 0
CCC(C)(C)n1nnnc1C(c1cccnc1)N1CCC(Cc2ccccc2)CC1 (stereo not drawn) | -1 | 1 | -9 | 594* | -5 | -6 | 1
CCOC(=O)C1CCN(C(=O)c2ccc3c(c2)NC(=O)/C(=C/c2ccccc2)S3)CC1 | 54 | 2 | 4 | 405* | 9 | -7 | -1
CCN1C(=S)N[C@@H](CCc2ccccc2)C(C(=O)OC)=C1C | -2 | 3 | -6 | + | -13 | -14 | 0
CCOC(=O)C1CCN(CC(O)COCc2ccccc2)CC1 (stereo not drawn) | 7 | -4 | -11 | 554* | -11 | -24 | 0
O=C(c1ccc(CS(=O)(=O)c2ccccc2)o1)N1CCOCC1 | -3 | -4 | -15 | 372* | 11 | -3 | 2
COc1ccc(-c2oc3ccc(-c4cc(OC)c(OC)c(OC)c4)cc3c2C(=O)c2ccc(OC)nc2)cc1 | -2 | 2 | -3 | 813* | -13 | -13 | 0
O=C1CCc2cc(S(=O)(=O)N3CCC(C(=O)NC4CCCC4)CC3)ccc2N1 | 3 | 3 | -13 | 518* | -4 | 17 | 0
COc1cc2ncnc(N[C@H](C)c3ccccc3)c2cc1OC | 2 | 4 | -8 | -10 | -18 | -14 | /
SMILES | PHOSPHO1 block | HDAC3 inhib | pCIP destab | Mot1-301 SUMO | PvdQ acylase | JMJD2C inh | Mot1 SUMO dose
CCC(C)[C@H](NC(=O)C1CCN(C(=O)[C@H](Cc2ccccc2)NS(=O)(=O)c2ccc(C)cc2)CC1)C(=O)O (stereo partly drawn) | / | -1 | -16 | -4 | -17 | 5 | /
COc1ccccc1CCNC(=O)/C(=C/c1cccnc1)NC(=O)c1ccccc1 | -18 | / | -3 | 391* | 0 | 0 | 0
Cc1ccc(NC(=S)NNC(=O)c2ccc(N3CCOCC3)c([N+](=O)[O-])c2)cc1C | -4 | 4 | -2 | 366* | 0 | -7 | 0
Cc1cc(C)c(S(=O)(=O)NCC(c2cccnc2)N2CCN(Cc3ccccc3)CC2)c(C)c1 (stereo not drawn) | 30 | -1 | 6 | 524* | -28 | 14 | 0
COc1ccc2c(c1)OC[C@H]1[C@H]2N2C(=O)c3cc(Br)ccc3NC(=O)[C@@]2(C)[C@H]1c1ccccc1 | / | 12 | / | 468* | -15 | 6 | 0
Cc1cc(C(F)(F)F)nc(SCC(=O)Nc2cc(C)on2)n1 | -15 | -8 | -9 | + | -5 | -1 | 0
Cc1cccc(NS(=O)(=O)c2cccc(C(=O)NCC(c3ccco3)N(C)C)c2)c1 (stereo not drawn) | / | 3 | / | -3 | 2 | -8 | /
O=C(O)/C=C/c1ccc(Cn2ccnc2)cc1 | / | -14 | / | 11 | -2 | 11 | /
COc1cc(NC(=O)CCCNC(=O)Cn2cnc3sc(C)c(C)c3c2=O)cc(OC)c1OC | 24 | 0 | 4 | 116 | -8 | -2 | /
O=C(CSc1ncn[nH]1)c1ccc(OC(F)F)cc1 | 48 | 17 | 13 | 7 | -14 | -26 | /
COc1ccccc1NC(=O)c1ccc(C(=O)c2ccccc2)o1 | 42 | 6 | 2 | 63 | -15 | -6 | /
O=C(N1CCCCC1)N1CCC(c2nc3ccccc3[nH]2)CC1 | -6 | 6 | 1 | 3 | -3 | 3 | /
Cc1nc(SCc2ccccc2C#N)n[nH]1 | 3 | -7 | -6 | -9 | 2 | -5 | /
Cc1cc(C)cc(NC(=O)CS(=O)(=O)c2ccccc2)c1 | 14 | -2 | 0 | 368* | -6 | -5 | 0
CCOC(=O)c1sc2ncnc(N3CCN(c4ccc(OC)cc4)CC3)c2c1C | 37 | 0 | -6 | 623* | 10 | 0 | 1
O=C1CCCN1C(=O)CSc1ccc2ccccc2n1 | / | 6 | / | 19 | -9 | -4 | /
OC(Cn1ccnc1)c1ccc(Cl)cc1Cl (stereo not drawn) | -6 | 14 | 8 | 90 | -1 | -8 | /
